Bioassay records from PubChem.
Compounds with a hit are over-represented: about 2.9% of the library has one in this group of screens.
PAFAH1B2 inh – PAFAH1B2 (human) inhibition; P68402; actives 1.2% (n = 340,000); inhibition, % at 3.39 µM; recombinant PAFAH1B2, FP-rhodamine activity probe, fluorescence polarization;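 active = inhibition above the mean of all tested compounds plus 3 SD, cut at about 24% in these data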;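 also: 0% = enzyme with DMSO and 100% = wells lacking PAFAH1B2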
Target sequence (P68402 whole entry, looked up): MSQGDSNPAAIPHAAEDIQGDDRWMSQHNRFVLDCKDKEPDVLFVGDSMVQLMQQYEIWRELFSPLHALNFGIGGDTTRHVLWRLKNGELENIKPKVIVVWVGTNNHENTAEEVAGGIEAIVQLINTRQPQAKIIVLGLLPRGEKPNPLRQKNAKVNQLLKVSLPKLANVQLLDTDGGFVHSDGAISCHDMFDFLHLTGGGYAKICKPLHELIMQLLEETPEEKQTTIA
PAFAH2 FP inh – inhibitors of human PAFAH2; AID 492956; actives 0.99% (n = 340,000); recombinant PAFAH2, FP-rhodamine activity probe, fluorescence polarization; inhibition, % at 3.39 µM;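 active = inhibition above the mean over all tested compounds plus 3 SD, cut at about 30% in these data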;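 also: inhibitors block probe labeling of enzyme so polarization drops; 0% = enzyme with DMSO and 100% = wells lacking PAFAH2 protein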
ZTA counter – blocks Epstein-Barr virus ZTA, an EBNA-1 counter-screen; ZTA-DNA binding, fluorescence polarization; AID 2234; actives 0.15% (n = 320,000); inhibition, % at 11 µM; P03206; in the data active = inhibition above about 33%
PAFAH1B3 FP inh – inhibitors of human PAFAH1B3 | Q15102 | recombinant PAFAH1B3, FP-rhodamine probe, fluorescence polarization | inhibition, % at 3.39 µM | actives 0.28% (n = 340,000) | AID 492972;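 active = inhibition above the screen-wide average of all tested compounds plus 3 SD, cut at about 25% in these data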;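 also: 0% = enzyme with DMSO only and 100% = wells lacking PAFAH1B3 protein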
Target sequence (Q15102 whole entry, looked up): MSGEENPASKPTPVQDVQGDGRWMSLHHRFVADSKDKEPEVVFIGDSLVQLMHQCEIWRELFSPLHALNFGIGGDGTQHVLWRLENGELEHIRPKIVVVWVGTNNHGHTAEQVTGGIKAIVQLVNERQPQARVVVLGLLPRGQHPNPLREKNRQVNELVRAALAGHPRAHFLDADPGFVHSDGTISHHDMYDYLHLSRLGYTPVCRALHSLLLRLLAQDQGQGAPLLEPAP
EBNA-1 inhibitor – blocks EBNA-1 binding to DNA. actives 0.34% (n = 300,000). inhibition, % at 14.8 µM. AID 1950. EBNA-1 DNA binding, fluorescence polarization; in the data active = inhibition above about 28%
rCAG RNA binder – r(CAG) repeat RNA binding. inhibition, % at 3 µM. TO-PRO-1 dye displacement fluorescence. actives 1.3% (n = 370,000);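 active = inhibition above the plate cutoff, the mean of all test compounds on that plate plus 3 SD, cut at about 35% in these data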;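 also: 0% = DMSO alone and 100% = 100 µM mitoxantrone as full dye displacement; higher means more dye released from RNA so lower well fluorescence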
Numbers without * were called inactive.

C[C@H](CO)N1C[C@H](C)[C@@H](CN(C)C(=O)Nc2ccc(C(F)(F)F)cc2)Oc2c(NS(=O)(=O)c3cccs3)cccc2C1=O was read as PAFAH1B2 inh 25*, PAFAH2 FP inh 2, PAFAH1B3 FP inh 2 and rCAG RNA binder 27.
O=c1oc(-c2ccc(Cl)cc2[N+](=O)[O-])nc2ccccc12 was read as rCAG RNA binder 7.
Screening Cc1noc(C)c1C(c1ccccc1)c1ccccc1 returned PAFAH1B2 inh 29*, PAFAH2 FP inh -3, ZTA counter 1, PAFAH1B3 FP inh 1 and EBNA-1 inhibitor -5.
For COc1ccc(OC)c(C(=O)CN2CCN(S(=O)(=O)c3ccc(Br)cc3)CC2)c1 the results were PAFAH1B2 inh 29*, PAFAH2 FP inh 3, ZTA counter 18, PAFAH1B3 FP inh 5, EBNA-1 inhibitor -2 and rCAG RNA binder -1.
Screening COc1ccc(/C=C2\SC(=N)N(c3nccs3)C2=O)cc1OC returned PAFAH1B2 inh 6, PAFAH2 FP inh 21, ZTA counter 9, PAFAH1B3 FP inh 0, EBNA-1 inhibitor 6 and rCAG RNA binder 27.
`CC(=O)Nc1ccc(C(=O)OCc2ccc(Br)cc2)cc1` gave PAFAH1B2 inh 26*, PAFAH2 FP inh 34*, ZTA counter -1, PAFAH1B3 FP inh 1, EBNA-1 inhibitor -7 and rCAG RNA binder 0.
Screening Cc1nn(-c2ccccc2)c2nc(N)c(C#N)c(-c3ccc(O)c(O)c3)c12 returned PAFAH1B2 inh 4, PAFAH2 FP inh 10, ZTA counter -4, PAFAH1B3 FP inh 32*, EBNA-1 inhibitor 7 and rCAG RNA binder 22.
Nn1c(SCc2cccc3ccccc23)nnc1-c1n[nH]c2c1CCC2 was read as rCAG RNA binder 4.
COC(=O)C1=C(C)N(Cc2ccc(C(F)(F)F)cc2)C(=NCC2CC2)NC1c1ccccc1 (stereo unspecified) was read as rCAG RNA binder 7.
Screening O=[N+]([O-])c1cc(Br)c(O)c(C=Nc2ccc(N3CCOCC3)cc2)c1 returned PAFAH1B2 inh 5, PAFAH2 FP inh -1, ZTA counter 127*, PAFAH1B3 FP inh 0, EBNA-1 inhibitor 57* and rCAG RNA binder 24.
For CCOC(=O)C1=CCN(S(=O)(=O)c2ccccc2C)C1c1ccccc1 (stereo unspecified) the results were rCAG RNA binder 1.
CC(=O)C[C@@H](O)CC(=O)[C@H]1OC(=O)CCCCCCCCc2ccccc21 was read as PAFAH1B2 inh 43*, PAFAH2 FP inh -3, PAFAH1B3 FP inh 4 and rCAG RNA binder -5.
For O=C1CSC(c2ccc(Cl)cc2)N1c1cccnc1 (stereo unspecified) the results were PAFAH1B2 inh 25*, PAFAH2 FP inh 7, ZTA counter -3, PAFAH1B3 FP inh 5, EBNA-1 inhibitor 2 and rCAG RNA binder -5.
For CCc1ccc(-c2nc(CSCC(=O)N3CCN(c4ccccn4)CC3)c(C)o2)cc1 the results were PAFAH1B2 inh 44*, PAFAH2 FP inh -1, ZTA counter -11, PAFAH1B3 FP inh 3, EBNA-1 inhibitor 0 and rCAG RNA binder -5.
Screening Cc1ccc(CNC(=O)CCSCc2ccc(C)cc2)cc1 returned PAFAH1B2 inh 15, PAFAH2 FP inh 5, ZTA counter -1, PAFAH1B3 FP inh 2, EBNA-1 inhibitor 10 and rCAG RNA binder -6.
`CCOC(=O)C1(Cc2ccccc2)CCN(Cc2ccccc2OC)CC1` gave rCAG RNA binder -1.
Cc1oc(-c2ccc(F)cc2)cc1-c1nn2c(-c3ccoc3C)nnc2s1 was read as PAFAH1B2 inh 0, PAFAH2 FP inh 16, ZTA counter 8, PAFAH1B3 FP inh 6, EBNA-1 inhibitor -4 and rCAG RNA binder 36*.
Screening O=C(NCCSc1ncc(-c2ccc(F)cc2)[nH]1)c1ccc2c(c1)OCO2 returned PAFAH1B2 inh 33*, PAFAH2 FP inh 3, ZTA counter 8, PAFAH1B3 FP inh 2, EBNA-1 inhibitor 11 and rCAG RNA binder 3.
For COC(=O)CCC(=O)OC1(C)C(=O)C2=CN(CCCCO)C(c3ccc(OC)cc3)=CC2=C(Br)C1=O (stereo unspecified) the results were ZTA counter 0 and EBNA-1 inhibitor 1.
`CC1CCCC(NC(=O)COC(=O)c2cc(S(=O)(=O)N3CCCCC3)ccc2N2CCOCC2)C1C` (stereo unspecified) gave PAFAH1B2 inh 10, PAFAH2 FP inh -9, ZTA counter 5, PAFAH1B3 FP inh -3, EBNA-1 inhibitor 11 and rCAG RNA binder 2.
CCCC(NC(=O)COc1cc2c(c3oc(=O)c(C)c(C)c13)CCC(C)(C)O2)C(=O)O (stereo unspecified) was read as PAFAH1B2 inh 15, PAFAH2 FP inh 72*, ZTA counter -3, PAFAH1B3 FP inh -1, EBNA-1 inhibitor -11 and rCAG RNA binder 20.
CC1CCN(S(=O)(=O)c2ccc3c(c2)oc(=O)n3C)CC1 was read as PAFAH1B2 inh 25*, PAFAH2 FP inh -6, ZTA counter 8, PAFAH1B3 FP inh 6, EBNA-1 inhibitor -2 and rCAG RNA binder -2.
Screening C#CCOCCOCCOCCNc1nc(N2CCN(C(=O)CCCCCCCCCCNC(=O)[C@H]([C@@H](C)CC)n3cc(CCCCN=C(N)N)nn3)CC2)nc(N2CCN(C(=O)CCCCCCCCCCNC(=O)[C@H](CCCN=C(N)N)n3cc(C[C@@H](C)CC)nn3)CC2)n1 returned ZTA counter 137* and EBNA-1 inhibitor 2.
Screening Cc1ccc(/C=C/C(=O)c2ccc(N3CCOCC3)cc2)s1 returned PAFAH1B2 inh 4, PAFAH2 FP inh 12, ZTA counter -4, PAFAH1B3 FP inh 9, EBNA-1 inhibitor -7 and rCAG RNA binder 3.
`CC1CCN(S(=O)(=O)c2ccc(NC(=O)c3ccncc3)cc2)CC1` gave PAFAH1B2 inh 29*, PAFAH2 FP inh -3, ZTA counter 1, PAFAH1B3 FP inh 14, EBNA-1 inhibitor -10 and rCAG RNA binder -4.
Screening COCCn1c(C23CC4CC(CC(C4)C2)C3)n[nH]c1=S returned PAFAH1B2 inh 5, PAFAH2 FP inh 5, ZTA counter 3, PAFAH1B3 FP inh 7, EBNA-1 inhibitor -5 and rCAG RNA binder -4.
O=C(CSc1nnc(COc2ccccc2)n1-c1ccc(Cl)cc1)Nc1ccccc1-c1ccccc1 was read as rCAG RNA binder 7.
Screening CC1=C(C(=O)OCC(Br)(Br)Br)C(c2cccc([N+](=O)[O-])c2)NC(=O)N1CCCC(=O)O (stereo unspecified) returned PAFAH1B2 inh 92*, PAFAH2 FP inh -2, ZTA counter 18, PAFAH1B3 FP inh -7, EBNA-1 inhibitor -7 and rCAG RNA binder 20.
Screening O=c1[nH]c(CSc2nc3ccccc3s2)nc2ccccc12 returned PAFAH1B2 inh 31*, PAFAH2 FP inh -1, ZTA counter -18, PAFAH1B3 FP inh 3, EBNA-1 inhibitor 6 and rCAG RNA binder 4.
`CC(=O)c1ccc(N2CCN(C(=S)Nc3cccc(Cl)c3)CC2)cc1` gave PAFAH1B2 inh 6, PAFAH2 FP inh -3, ZTA counter -2, PAFAH1B3 FP inh 16, EBNA-1 inhibitor 56* and rCAG RNA binder 9.
Cc1cc(SCc2ccc(Cl)cc2Cl)nc(=O)[nH]1 was read as PAFAH1B2 inh 4, PAFAH2 FP inh 13, ZTA counter 1, PAFAH1B3 FP inh -3, EBNA-1 inhibitor 5 and rCAG RNA binder 4.
